Results as given in PubChem BioAssay AID1159580 (chemical genetic matrix, 2015).
Out of some 5,500 compounds screened, about 2,000 (36%) were called active. Inconclusive results (about 18%) are left out. No stated cut-off is given here; in the data, active means normalized growth mostly below about 0.91 (no sharp cut-off); inconclusive means no clear call, values can overlap the other calls; inactive means mostly above about 0.92. The list shows a part of the results.

Assay: chemical genetic growth profiling, strain panel (AID 1159580);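 further: tested at 20 µM; growth read once vehicle control cultures reached saturation at 30 °C; 1 = growth at the plate median or of vehicle wells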
Conditions: growth OD

Measured: normalized growth

O=C(O)c1cc(=O)c2c(OCC(O)COc3cccc4oc(C(=O)O)cc(=O)c34)cccc2o1
inactive: S. cerevisiae deletion strains, locus YKL009W, strain mrt4, stronger effect = lower value 1.01 | S. cerevisiae deletion strains, locus YKL068W, stronger effect = lower value 1.01 | S. cerevisiae deletion strains, locus YKL085W, strain MDH1 (second series), stronger effect = lower value 1.03 | S. cerevisiae deletion strains, locus YKL085W, strain MDH1, stronger effect = lower value 1.03 | S. cerevisiae deletion strains, locus YKL160W, strain elf1, stronger effect = lower value 0.972 | S. cerevisiae deletion strains, locus YKL190W, strain CNB1, stronger effect = lower value 1 | S. cerevisiae deletion strains, locus YKR001C, strain vps1, stronger effect = lower value 1.02 | S. cerevisiae deletion strains, locus YKR026C, strain gcn3, stronger effect = lower value 0.968 | S. cerevisiae deletion strains, locus YKR091W, strain srl3, stronger effect = lower value 0.983 | S. cerevisiae deletion strains, locus YLL001W, strain dnm1, stronger effect = lower value 0.935 | S. cerevisiae deletion strains, locus YLL026W, stronger effect = lower value 0.991 | S. cerevisiae deletion strains, locus YLL041C, strain sdh2, stronger effect = lower value 0.973 | S. cerevisiae deletion strains, locus YLR027C, strain aat2, stronger effect = lower value 0.983 | S. cerevisiae deletion strains, locus YLR039C, strain RIC1, stronger effect = lower value 1 | S. cerevisiae deletion strains, locus YLR058C, strain SHM2, stronger effect = lower value 1.01 | S. cerevisiae deletion strains, locus YLR102C, strain apc9, stronger effect = lower value 1.02 | S. cerevisiae deletion strains, locus YLR113W, strain HOG1, stronger effect = lower value 0.998 | S. cerevisiae deletion strains, locus YLR221C, strain rsa3, stronger effect = lower value 1.02 | S. cerevisiae deletion strains, locus YLR258W, strain gsy2, stronger effect = lower value 0.983 | S. cerevisiae deletion strains, locus YLR262C, strain YPT6 (second series), stronger effect = lower value 0.933 | S. cerevisiae deletion strains, locus YLR262C, strain YPT6, stronger effect = lower value 1.05 | S. cerevisiae deletion strains, locus YLR268W, strain sec22, stronger effect = lower value 1.04 | S. cerevisiae deletion strains, locus YLR320W, strain mms22, stronger effect = lower value 0.985 | S. cerevisiae deletion strains, locus YLR330W, strain CHS5, stronger effect = lower value 1.01 | S. cerevisiae deletion strains, locus YLR342W, strain FKS1 (second series), stronger effect = lower value 1.01 | S. cerevisiae deletion strains, locus YLR342W, strain FKS1, stronger effect = lower value 0.95 | S. cerevisiae deletion strains, locus YLR357W, strain rsc2, stronger effect = lower value 1.01 | S. cerevisiae deletion strains, locus YLR370C, strain arc18, stronger effect = lower value 0.974 | S. cerevisiae deletion strains, locus YLR371W, strain rom2, stronger effect = lower value 1.02 | S. cerevisiae deletion strains, locus YLR384C, strain iki3, stronger effect = lower value 0.961 | S. cerevisiae deletion strains, locus YLR418C, strain cdc73, stronger effect = lower value 1.02 | S. cerevisiae deletion strains, locus YML016C, strain PPZ1, stronger effect = lower value 1.01 | S. cerevisiae deletion strains, locus YML032C, strain rad52, stronger effect = lower value 1.02 | S. cerevisiae deletion strains, locus YML120C, strain ndi1, stronger effect = lower value 0.966 | S. cerevisiae deletion strains, locus YML124C, strain tub3, stronger effect = lower value 1.01 | S. cerevisiae deletion strains, locus YMR058W, strain fet3, stronger effect = lower value 0.967 | S. cerevisiae deletion strains, locus YMR078C, strain ctf18, stronger effect = lower value 1.04 | S. cerevisiae deletion strains, locus YMR125W, strain sto1, stronger effect = lower value 0.99 | S. cerevisiae deletion strains, locus YMR129W, stronger effect = lower value 0.975 | S. cerevisiae deletion strains, locus YMR205C, strain PFK2, stronger effect = lower value 0.982 | S. cerevisiae deletion strains, locus YMR223W, strain ubp8, stronger effect = lower value 1.03 | S. cerevisiae deletion strains, locus YMR231W, strain pep5, stronger effect = lower value 0.971 | S. cerevisiae deletion strains, locus YMR307W, strain GAS1, stronger effect = lower value 1.09 | S. cerevisiae deletion strains, locus YNL067W, strain RPL9B, stronger effect = lower value 1.01 | S. cerevisiae deletion strains, locus YNL071W, strain lat1, stronger effect = lower value 0.989 | S. cerevisiae deletion strains, locus YNL128W, strain TEP1, stronger effect = lower value 1.02 | S. cerevisiae deletion strains, locus YNL183C, strain NPR1, stronger effect = lower value 0.952 | S. cerevisiae deletion strains, locus YNL209W, strain ssb2, stronger effect = lower value 1.01 | S. cerevisiae deletion strains, locus YNL233W, strain BNI4, stronger effect = lower value 1.02 | S. cerevisiae deletion strains, locus YNL248C, strain rpa49, stronger effect = lower value 1 | S. cerevisiae deletion strains, locus YNL250W, strain rad50, stronger effect = lower value 1.07 | S. cerevisiae deletion strains, locus YNL271C, strain bni1, stronger effect = lower value 1.03 | S. cerevisiae deletion strains, locus YNL298W, strain CLA4, stronger effect = lower value 1.01 | S. cerevisiae deletion strains, locus YNL307C, strain MCK1, stronger effect = lower value 1.02 | S. cerevisiae deletion strains, locus YNL322C, strain KRE1 (second series), stronger effect = lower value 0.953 | S. cerevisiae deletion strains, locus YNL322C, strain KRE1, stronger effect = lower value 1.01 | S. cerevisiae deletion strains, locus YNR049C, strain mso1, stronger effect = lower value 0.967 | S. cerevisiae deletion strains, locus YNR052C, strain pop2, stronger effect = lower value 1.01 | S. cerevisiae deletion strains, locus YOL006C, strain TOP1, stronger effect = lower value 1.01 | S. cerevisiae deletion strains, locus YOL012C, strain htz1 0.937 | S. cerevisiae deletion strains, locus YOL147C, strain pex11, stronger effect = lower value 1.03 | S. cerevisiae deletion strains, locus YOR001W, strain rrp6, stronger effect = lower value 0.936 | S. cerevisiae deletion strains, locus YOR061W, strain CKA2, stronger effect = lower value 1.01 | S. cerevisiae deletion strains, locus YOR069W, strain VPS5, stronger effect = lower value 1.01 | S. cerevisiae deletion strains, locus YOR070C, strain gyp1, stronger effect = lower value 0.987 | S. cerevisiae deletion strains, locus YOR080W, strain dia2, stronger effect = lower value 0.968 | S. cerevisiae deletion strains, locus YOR083W, strain WHI5, stronger effect = lower value 0.961 | S. cerevisiae deletion strains, locus YOR106W, strain vam3, stronger effect = lower value 0.957 | S. cerevisiae deletion strains, locus YOR136W, strain idh2, stronger effect = lower value 1.03 | S. cerevisiae deletion strains, locus YOR144C, strain elg1, stronger effect = lower value 1.02 | S. cerevisiae deletion strains, locus YOR184W, strain ser1, stronger effect = lower value 1.03 | S. cerevisiae deletion strains, locus YOR231W, strain MKK1, stronger effect = lower value 1 | S. cerevisiae deletion strains, locus YOR265W, strain rbl2, stronger effect = lower value 0.984 | S. cerevisiae deletion strains, locus YOR270C, strain vph1, stronger effect = lower value 0.946 | S. cerevisiae deletion strains, locus YOR290C, strain snf2, stronger effect = lower value 1.02 | S. cerevisiae deletion strains, locus YOR316C, strain cot1, stronger effect = lower value 1.03 | S. cerevisiae deletion strains, locus YPL051W, strain arl3, stronger effect = lower value 0.99 | S. cerevisiae deletion strains, locus YPL055C, strain LGE1, stronger effect = lower value 1.01 | S. cerevisiae deletion strains, locus YPL078C, strain atp4, stronger effect = lower value 0.933 | S. cerevisiae deletion strains, locus YPL106C, strain sse1, stronger effect = lower value 1 | S. cerevisiae deletion strains, locus YPL240C, strain hsp82, stronger effect = lower value 1 | S. cerevisiae deletion strains, locus YPL241C, strain CIN2, stronger effect = lower value 1.01 | S. cerevisiae deletion strains, locus YPL256C, strain CLN2, stronger effect = lower value 1 | S. cerevisiae deletion strains, locus YPR119W, strain clb2, stronger effect = lower value 1.03 | S. cerevisiae deletion strains, locus YPR141C, strain kar3, stronger effect = lower value 1.03 | S. cerevisiae deletion strains, locus YPR163C, strain tif3, stronger effect = lower value 1.02 | S. cerevisiae deletion strains, locus YPR167C, strain met16, stronger effect = lower value 1.03 | S. cerevisiae deletion strains, strain wtn01, stronger effect = lower value 0.999 | S. cerevisiae strains, strain wild type, stronger effect = lower value 1.01
